Measured values published in the supplement of paper PMC10849652.
The full data set covers some 7,900 targets. This sample favours those with a hit. About 0.6% of all pairs of compound and target were hits. A number with no mark means an inactive call.

UniProt O43242, sequence (O43242 whole entry, looked up): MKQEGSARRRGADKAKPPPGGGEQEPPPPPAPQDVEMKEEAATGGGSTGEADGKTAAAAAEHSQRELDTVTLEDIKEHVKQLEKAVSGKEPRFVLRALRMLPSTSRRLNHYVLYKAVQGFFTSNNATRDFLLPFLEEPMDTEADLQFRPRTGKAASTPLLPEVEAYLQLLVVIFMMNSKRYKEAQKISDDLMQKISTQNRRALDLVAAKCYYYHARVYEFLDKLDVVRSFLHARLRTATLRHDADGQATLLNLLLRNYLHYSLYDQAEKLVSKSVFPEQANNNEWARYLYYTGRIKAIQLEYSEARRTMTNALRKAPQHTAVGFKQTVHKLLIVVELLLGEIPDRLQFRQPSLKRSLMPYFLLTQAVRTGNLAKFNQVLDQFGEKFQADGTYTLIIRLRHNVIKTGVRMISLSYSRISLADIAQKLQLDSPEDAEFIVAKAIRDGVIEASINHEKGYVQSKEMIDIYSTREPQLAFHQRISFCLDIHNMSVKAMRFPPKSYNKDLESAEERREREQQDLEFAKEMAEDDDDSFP
UniProt P13861, sequence (P13861 whole entry, looked up): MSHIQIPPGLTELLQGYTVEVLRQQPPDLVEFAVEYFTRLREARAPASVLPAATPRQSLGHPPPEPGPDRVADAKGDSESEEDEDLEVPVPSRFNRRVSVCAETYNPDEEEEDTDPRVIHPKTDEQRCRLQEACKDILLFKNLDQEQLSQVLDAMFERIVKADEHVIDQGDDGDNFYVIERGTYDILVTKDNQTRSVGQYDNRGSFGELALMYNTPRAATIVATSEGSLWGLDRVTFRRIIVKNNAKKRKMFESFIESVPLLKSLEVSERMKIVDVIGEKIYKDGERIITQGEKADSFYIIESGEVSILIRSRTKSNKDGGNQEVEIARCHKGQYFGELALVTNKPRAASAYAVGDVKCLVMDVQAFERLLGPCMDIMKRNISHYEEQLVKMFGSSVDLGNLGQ
UniProt Q6WKZ4, sequence (Q6WKZ4 whole entry, looked up): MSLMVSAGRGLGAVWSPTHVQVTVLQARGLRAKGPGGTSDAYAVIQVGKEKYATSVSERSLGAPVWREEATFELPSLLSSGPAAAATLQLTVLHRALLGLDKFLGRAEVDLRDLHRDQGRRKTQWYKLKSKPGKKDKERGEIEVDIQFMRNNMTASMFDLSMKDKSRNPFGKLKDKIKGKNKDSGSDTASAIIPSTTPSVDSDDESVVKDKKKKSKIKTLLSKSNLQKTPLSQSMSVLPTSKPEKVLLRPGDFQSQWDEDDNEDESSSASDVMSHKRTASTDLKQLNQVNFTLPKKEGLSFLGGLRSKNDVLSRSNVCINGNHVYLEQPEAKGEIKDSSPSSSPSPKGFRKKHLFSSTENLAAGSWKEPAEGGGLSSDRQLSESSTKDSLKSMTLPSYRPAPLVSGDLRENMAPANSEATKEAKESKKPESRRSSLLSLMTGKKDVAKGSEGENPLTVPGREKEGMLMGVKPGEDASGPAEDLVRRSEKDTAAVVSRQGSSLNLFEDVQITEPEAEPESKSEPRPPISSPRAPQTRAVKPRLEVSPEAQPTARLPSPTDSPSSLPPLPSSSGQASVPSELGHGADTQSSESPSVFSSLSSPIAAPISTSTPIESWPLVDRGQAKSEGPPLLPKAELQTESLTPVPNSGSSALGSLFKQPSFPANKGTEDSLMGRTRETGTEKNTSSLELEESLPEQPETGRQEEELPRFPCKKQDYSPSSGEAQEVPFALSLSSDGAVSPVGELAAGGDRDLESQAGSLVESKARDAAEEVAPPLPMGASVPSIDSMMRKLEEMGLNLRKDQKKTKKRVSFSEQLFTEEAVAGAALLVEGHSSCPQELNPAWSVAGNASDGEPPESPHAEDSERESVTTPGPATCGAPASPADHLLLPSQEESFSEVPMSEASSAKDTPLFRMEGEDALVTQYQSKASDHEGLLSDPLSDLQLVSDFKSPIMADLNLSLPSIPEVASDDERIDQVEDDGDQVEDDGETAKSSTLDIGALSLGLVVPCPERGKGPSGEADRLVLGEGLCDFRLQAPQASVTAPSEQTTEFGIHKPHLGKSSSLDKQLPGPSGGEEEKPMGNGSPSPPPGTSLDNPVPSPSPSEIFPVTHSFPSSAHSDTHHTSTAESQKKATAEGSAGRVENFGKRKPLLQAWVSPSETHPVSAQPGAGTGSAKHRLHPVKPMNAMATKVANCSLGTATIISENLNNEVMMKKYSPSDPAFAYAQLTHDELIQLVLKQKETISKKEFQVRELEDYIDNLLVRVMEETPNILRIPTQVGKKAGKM
UniProt Q9UG56, sequence (Q9UG56 whole entry, looked up): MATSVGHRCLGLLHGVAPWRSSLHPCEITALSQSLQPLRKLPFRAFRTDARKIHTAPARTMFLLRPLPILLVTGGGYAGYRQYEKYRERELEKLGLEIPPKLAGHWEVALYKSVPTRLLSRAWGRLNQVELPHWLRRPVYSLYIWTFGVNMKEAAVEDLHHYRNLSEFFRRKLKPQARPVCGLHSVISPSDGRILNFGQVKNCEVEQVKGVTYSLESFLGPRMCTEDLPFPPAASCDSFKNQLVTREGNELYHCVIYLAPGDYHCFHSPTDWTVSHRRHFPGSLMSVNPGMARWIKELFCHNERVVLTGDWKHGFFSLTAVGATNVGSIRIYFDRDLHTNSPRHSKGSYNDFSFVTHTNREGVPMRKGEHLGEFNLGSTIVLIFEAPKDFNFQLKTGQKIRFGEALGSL
UniProt O95394, sequence (O95394 whole entry, looked up): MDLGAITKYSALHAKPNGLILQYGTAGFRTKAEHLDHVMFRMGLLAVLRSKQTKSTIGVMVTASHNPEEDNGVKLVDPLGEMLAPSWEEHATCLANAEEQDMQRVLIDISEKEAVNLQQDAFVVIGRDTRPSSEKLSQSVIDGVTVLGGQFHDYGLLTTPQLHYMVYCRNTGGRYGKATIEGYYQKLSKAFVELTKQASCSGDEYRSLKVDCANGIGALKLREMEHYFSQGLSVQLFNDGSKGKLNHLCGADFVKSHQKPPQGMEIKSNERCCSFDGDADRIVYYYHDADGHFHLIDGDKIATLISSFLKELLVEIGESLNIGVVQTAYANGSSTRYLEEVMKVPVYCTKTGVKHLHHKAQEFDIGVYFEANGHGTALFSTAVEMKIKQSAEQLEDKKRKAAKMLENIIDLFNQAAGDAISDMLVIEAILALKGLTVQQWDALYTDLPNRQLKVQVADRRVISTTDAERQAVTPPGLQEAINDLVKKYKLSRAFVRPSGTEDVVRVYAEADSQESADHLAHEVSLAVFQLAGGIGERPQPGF
UniProt Q96A00, sequence (Q96A00 whole entry, looked up): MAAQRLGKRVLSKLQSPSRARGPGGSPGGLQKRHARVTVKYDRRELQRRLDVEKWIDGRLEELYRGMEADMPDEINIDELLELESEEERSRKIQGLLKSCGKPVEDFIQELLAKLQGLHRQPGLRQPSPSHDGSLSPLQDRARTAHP
UniProt O75400, sequence (O75400 whole entry, looked up): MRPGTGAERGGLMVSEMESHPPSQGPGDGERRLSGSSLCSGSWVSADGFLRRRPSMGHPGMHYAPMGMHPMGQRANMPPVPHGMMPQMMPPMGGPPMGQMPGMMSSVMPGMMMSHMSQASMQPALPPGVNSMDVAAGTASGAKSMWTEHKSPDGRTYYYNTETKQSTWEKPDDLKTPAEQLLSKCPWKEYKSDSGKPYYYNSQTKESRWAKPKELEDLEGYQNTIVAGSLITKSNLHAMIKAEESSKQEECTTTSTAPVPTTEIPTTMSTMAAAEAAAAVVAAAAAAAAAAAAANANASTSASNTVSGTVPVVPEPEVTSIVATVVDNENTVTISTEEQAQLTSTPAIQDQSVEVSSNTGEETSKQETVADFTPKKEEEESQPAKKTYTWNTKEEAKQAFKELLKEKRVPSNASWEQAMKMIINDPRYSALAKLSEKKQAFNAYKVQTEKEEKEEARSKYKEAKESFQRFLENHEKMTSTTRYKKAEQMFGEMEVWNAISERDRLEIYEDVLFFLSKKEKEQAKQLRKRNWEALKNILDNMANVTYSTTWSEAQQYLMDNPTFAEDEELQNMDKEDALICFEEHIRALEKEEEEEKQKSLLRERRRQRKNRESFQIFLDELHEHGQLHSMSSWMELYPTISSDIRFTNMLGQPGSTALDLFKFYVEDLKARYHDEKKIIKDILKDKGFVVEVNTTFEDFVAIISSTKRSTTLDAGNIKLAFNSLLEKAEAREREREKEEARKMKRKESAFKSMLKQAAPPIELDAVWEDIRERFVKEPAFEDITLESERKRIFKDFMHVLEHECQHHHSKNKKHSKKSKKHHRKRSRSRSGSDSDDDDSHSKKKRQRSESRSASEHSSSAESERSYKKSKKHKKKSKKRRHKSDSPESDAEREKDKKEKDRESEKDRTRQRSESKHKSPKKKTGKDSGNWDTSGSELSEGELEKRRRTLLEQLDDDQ
UniProt Q16401, sequence (Q16401 whole entry, looked up): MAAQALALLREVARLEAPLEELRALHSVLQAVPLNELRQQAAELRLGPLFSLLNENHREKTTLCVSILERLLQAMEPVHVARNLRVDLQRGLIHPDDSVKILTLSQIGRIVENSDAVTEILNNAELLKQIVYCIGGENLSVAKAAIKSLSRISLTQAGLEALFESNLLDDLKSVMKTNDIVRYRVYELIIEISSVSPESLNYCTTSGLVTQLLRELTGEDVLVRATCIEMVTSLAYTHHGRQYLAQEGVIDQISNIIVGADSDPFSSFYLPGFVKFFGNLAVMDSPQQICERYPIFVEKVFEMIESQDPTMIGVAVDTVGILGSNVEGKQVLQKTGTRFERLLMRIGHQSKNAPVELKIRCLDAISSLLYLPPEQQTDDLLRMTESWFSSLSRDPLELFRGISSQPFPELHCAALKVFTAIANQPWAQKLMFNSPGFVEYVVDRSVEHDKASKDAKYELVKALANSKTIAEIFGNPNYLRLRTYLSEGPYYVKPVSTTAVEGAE
UniProt Q9Y244, sequence (Q9Y244 whole entry, looked up): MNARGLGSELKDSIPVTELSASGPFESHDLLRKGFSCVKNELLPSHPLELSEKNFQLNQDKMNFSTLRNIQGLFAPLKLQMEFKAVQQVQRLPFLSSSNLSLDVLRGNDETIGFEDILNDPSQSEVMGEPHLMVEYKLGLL

The targets below were run with C1CN(CCC1(CC2=CC=C(C=C2)Cl)N)C3=NC=NC4=C3C=CN4 (assay: log2 fold change, soluble protein after heating vs DMSO (PISA); higher = thermal stabilisation; K562 cells, 10 uM, 30 min; active = over 0.2 and 3.5 SD of the protein, either way, in both replicates (recomputed)).
Summary of the method: (§1)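 K562 cells at 2×10^6 cells/mL were exposed to 10 μM compound for 30 min, then aliquots were heated for 3 min across 48°C-58°C, pooled, and extracted in PBS containing 0.5% NP-40 at 4°C. The supernatant after 21,000xg for 90 min was taken as soluble protein and measured by TMTpro 16plex LC-MS/MS with channel sums equalised. Thermal stability is reported relative to control samples, with values from duplicates. Fold changes are given on a log2 scale.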
PHF5A (UniProt Q7RTV0) was tested, and the log2 fold change was 0.022.
In the case of PRKAR2A (UniProt P13861), the log2 fold change is reported as -0.486 (active).
Work on PRUNE1 (UniProt Q86TP1) yielded a log2 fold change of -0.005.
Work on POMP (UniProt Q9Y244) yielded a log2 fold change of -0.034.
PPT2 isoform 3 (UniProt Q9UMR5) was tested, and the log2 fold change was 0.031.
PIP4P1 isoform 2 (UniProt Q86T03) gave a log2 fold change of 0.101.
POLD1 (UniProt P28340) gave a log2 fold change of -0.022.
For PGGT1B (UniProt P53609), the log2 fold change was 0.027.
For PPP1R14A (UniProt Q96A00), the log2 fold change was 0.015.
PRMT3 (UniProt O60678) showed a log2 fold change of -0.089.
PEX11B (UniProt O96011) gave a log2 fold change of 0.041.
PCYT1A (UniProt P49585) showed a log2 fold change of -0.009.
PISD (UniProt Q9UG56) was tested, and the log2 fold change was -0.004.
In the case of PSMD5 (UniProt Q16401), the log2 fold change is reported as -0.004.
PRPF40A (UniProt O75400) showed a log2 fold change of -0.124.
For PDIK1L (UniProt Q8N165), the log2 fold change was -0.007.
PMPCA (UniProt Q10713) was tested, and the log2 fold change was 0.011.
PDCD2L (UniProt Q9BRP1) was tested, and the log2 fold change was -0.036.
For PSMC6 (UniProt P62333), the log2 fold change was -0.008.
In the case of PRKAB1 (UniProt Q9Y478), the log2 fold change is reported as 0.068.
For PDSS2 (UniProt Q86YH6), the log2 fold change was 0.073.
POLA1 (UniProt P09884) gave a log2 fold change of -0.022.
Target PGM3 isoform 4 (UniProt O95394) has a log2 fold change of -0.053.
Target PSMD3 (UniProt O43242) has a log2 fold change of -0.066.
With PARL (UniProt Q9H300) the log2 fold change was 0.017.
For PEX13 (UniProt Q92968), the log2 fold change was 0.036.
With PURA (UniProt Q00577) the log2 fold change was -0.102.
PSMB4 (UniProt P28070) showed a log2 fold change of 0.037.
PIK3CB (UniProt P42338) showed a log2 fold change of 0.004.
In the case of PPP2R5C isoform 4 (UniProt Q13362), the log2 fold change is reported as 0.019.
Work on PUF60 (UniProt Q9UHX1) yielded a log2 fold change of -0.141.
Target PRKACA (UniProt P17612) has a log2 fold change of 0.047.
For PRPSAP2 (UniProt O60256), the log2 fold change was 0.009.
For PHKA2 (UniProt P46019), the log2 fold change was 0.004.
PTPN12 (UniProt Q05209) was tested, and the log2 fold change was -0.05.
RAB11FIP1 (UniProt Q6WKZ4) gave a log2 fold change of 0.027.

These targets were tested with C1COCCN1CCN2C3=CC=CC=C3N=C2NC(=O)C4=CC(=CC=C4)[N+](=O)[O-] [IRAK-1-4 Inhibitor I] in the same assay as above.
Summary of the method: as §1
PHF5A (UniProt Q7RTV0) showed a log2 fold change of 0.02.
Target PRKAR2A (UniProt P13861) has a log2 fold change of 0.006.
In the case of PRUNE1 (UniProt Q86TP1), the log2 fold change is reported as 0.049.
POMP (UniProt Q9Y244) gave a log2 fold change of 0.029.
Target PPT2 isoform 3 (UniProt Q9UMR5) has a log2 fold change of 0.078.
PIP4P1 isoform 2 (UniProt Q86T03) showed a log2 fold change of -0.011.
POLD1 (UniProt P28340) showed a log2 fold change of -0.009.
Target PGGT1B (UniProt P53609) has a log2 fold change of 0.003.
With PPP1R14A (UniProt Q96A00) the log2 fold change was 0.041.
Target PRMT3 (UniProt O60678) has a log2 fold change of 0.
PEX11B (UniProt O96011) gave a log2 fold change of 0.025.
PCYT1A (UniProt P49585) showed a log2 fold change of 0.081.
PISD (UniProt Q9UG56) gave a log2 fold change of -0.013.
Work on PSMD5 (UniProt Q16401) yielded a log2 fold change of 0.04.
PRPF40A (UniProt O75400) gave a log2 fold change of -0.093.
For PDIK1L (UniProt Q8N165), the log2 fold change was -0.006.
With PMPCA (UniProt Q10713) the log2 fold change was 0.016.
Work on PDCD2L (UniProt Q9BRP1) yielded a log2 fold change of -0.034.
For PSMC6 (UniProt P62333), the log2 fold change was -0.026.
In the case of PRKAB1 (UniProt Q9Y478), the log2 fold change is reported as 0.015.
For PDSS2 (UniProt Q86YH6), the log2 fold change was 0.1.
Target POLA1 (UniProt P09884) has a log2 fold change of -0.034.
PGM3 isoform 4 (UniProt O95394) was tested, and the log2 fold change was -0.007.
PSMD3 (UniProt O43242) showed a log2 fold change of -0.025.
PARL (UniProt Q9H300) was tested, and the log2 fold change was 0.019.
For PEX13 (UniProt Q92968), the log2 fold change was 0.053.
Work on PURA (UniProt Q00577) yielded a log2 fold change of -0.151.
PSMB4 (UniProt P28070) was tested, and the log2 fold change was -0.021.
Target PIK3CB (UniProt P42338) has a log2 fold change of -0.051.
PPP2R5C isoform 4 (UniProt Q13362) gave a log2 fold change of 0.027.
Work on PUF60 (UniProt Q9UHX1) yielded a log2 fold change of -0.11.
PRKACA (UniProt P17612) showed a log2 fold change of 0.023.
In the case of PRPSAP2 (UniProt O60256), the log2 fold change is reported as 0.02.
PHKA2 (UniProt P46019) showed a log2 fold change of 0.053.
PTPN12 (UniProt Q05209) was tested, and the log2 fold change was -0.011.
With RAB11FIP1 (UniProt Q6WKZ4) the log2 fold change was 0.014.
